Assay results reported in PubChem BioAssay (Tox21).
“And” between values parts separate entries of the source, which are not always exact repeats. Equal values may be shown once. Results filed as inconclusive are left out. Where a structure was tested more than once in an assay, its records may differ in their call. The source made the active and inactive calls. Unless noted, calls follow the shape of the dose curve; as a rule, active = well fitted curve in the direction sought with a large enough effect in the repeat runs; inconclusive = weak or mixed curves; inactive = no such curve, though single readings can be large; an effect the other way counts as inactive or inconclusive.

Assays:
[1] = qHTS assay for small molecules that induce genotoxicity in human embryonic kidney cells expressing luciferase-tagged ATAD5 (AID 651632); also: nearly all actives have a fitted effect of over 15% in size
In short: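 HEK293T cells carrying luciferase-tagged ATAD5 were given compound or DMSO vehicle and incubated 16 hr at 37C, 5% CO2. Luciferase activity was read after 30 min at room temperature with Amplite; a rise signals genotoxic stress.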

[2] = qHTS assay for small molecule agonists of the p53 signaling pathway - cell viability (AID 651633; calls by dose curve; also: nearly all actives have a fitted effect of over 30% in size; also: potency is read from the fitted curve at half-maximal effect)
In short: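 p53RE-bla cells were treated with compound for 16 hours at 37 C. Cytotoxicity was then measured as CellTiter-Glo luminescence after 30 min at room temperature.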

[3] = qHTS assay for small molecules that induce genotoxicity in human embryonic kidney cells expressing luciferase-tagged ATAD5 - cell viability (AID 651634; calls by dose curve; also: nearly all actives have a fitted effect of over 25% in size; also: potency is read from the fitted curve at half-maximal effect)
In short: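 HEK293T cells carrying luciferase-tagged ATAD5, 2,000 cells/well, exposed to compound for 15.5 hr at 37C. Viability read as live-cell protease activity by CellTiter-Fluor fluorescence after 30 min at 37C.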

[4] = qHTS assay for small molecule disruptors of the mitochondrial membrane potential - cell viability (AID 720634; calls by dose curve; also: nearly all actives have a fitted effect of over 20% in size; also: potency is read from the fitted curve at half-maximal effect)
In short: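 HepG2 cells, 2,000 per well, attached overnight, then treated 1 hr at 37 C, 5% CO2. Viability read as ATP by CellTiter-Glo luminescence after 30 min at room temperature. Read in the same wells as the m-MPI membrane-potential dye assay.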

[5] = qHTS assay for small molecule disruptors of the mitochondrial membrane potential (AID 720635); also: potency is read from the fitted curve at half-maximal effect
In short: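 HepG2 cells exposed to compound 1 hr at 37C, then Mito-MPS dye 30 min. Ratio read of aggregate (540/590 nm) versus monomer (490/535 nm) fluorescence.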

[6] = qHTS assay to test for compound auto fluorescence at 590 nm (red) in HepG2 cells (AID 720674)
In short: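 Seeding: 2,000 HepG2 cells/well, MEM/10% FBS, overnight 37 C. Dosing: compound vs DMSO. Incubation: 1 hr, 37 C, 5% CO2. Read: fluorescence 540 ex/590 em, Rose Bengal sodium as red reference.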

[7] = qHTS assay to test for compound auto fluorescence at 535 nm (green) in HepG2 cells (AID 720675)
[8] = qHTS assay to test for compound auto fluorescence at 460 nm (blue) in HEK293 cells (AID 720678)
In short: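 HEK293 cells (2,000 per well, medium with 10% dialyzed FBS) attached for 4-5 hr at 37C, then received compound and stood overnight at 37C, 5% CO2. Blue fluorescence was read at Ex/Em 405/460 nm and expressed relative to triamterene.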

[9] = qHTS assay to test for compound auto fluorescence at 590 nm (red) in HEK293 cells (AID 720679)
In short: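 HEK293 cells (2,000/well, medium with 10% dialyzed FBS) attached for 4-5 hr at 37C, received 23 nL compound and were incubated overnight at 37C, 5% CO2. Red fluorescence was then read at 540/590nm Ex/Em, referenced to Rose Bengal sodium.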

[10] = qHTS assay to test for compound auto fluorescence at 535 nm (green) in HEK293 cells (AID 720680)
[11] = qHTS assay to test for compound auto fluorescence at 460 nm (blue) in HEK293 cell free culture (AID 720681)
In short: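 Compounds were added to cell-free DMEM with 10% FBS and fluorescence read directly. The blue channel used 405 nm excitation and 460 nm emission, with triamterene as the reference fluorophore.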

[12] = qHTS assay to test for compound auto fluorescence at 535 nm (green) in HEK293 cell free culture (AID 720682)
In short: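 Cell-free medium (DMEM, 10% FBS) receives compound or DMSO by pintool. Plate read directly at Ex 485/Em 535 nm. Signal converted to fluorescein equivalency.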

[13] = qHTS assay to test for compound auto fluorescence at 590 nm (red) in HEK293 cell free culture (AID 720683)
In short: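 Cell-free wells of DMEM with 10% FBS received compound, and intrinsic fluorescence was read at excitation/emission 540/590 nm. Values expressed as equivalence to Rose Bengal sodium.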

[14] = qHTS assay to test for compound auto fluorescence at 590 nm (red) in HepG2 cell free culture (AID 720684)
In short: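 Compound was pinned into wells holding MEM with 10% FBS and no cells, and red fluorescence was read at Ex/Em 540/590 nm. Signal is expressed as auto fluorescence equivalency relative to Rose Bengal sodium.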

[15] = qHTS assay to test for compound auto fluorescence at 460 nm (blue) in HepG2 cell free culture (AID 720685)
In short: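 Compound (23 nL) or DMSO pinned into cell-free MEM with 10% FBS; blue fluorescence read at 405/460 nm excitation/emission, expressed as auto-fluorescence equivalency to triamterene.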

[16] = qHTS assay to test for compound auto fluorescence at 535 nm (green) in HepG2 cell free culture (AID 720686)
[17] = qHTS assay to test for compound auto fluorescence at 460 nm (blue) in HepG2 cells (AID 720687)
In short: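 HepG2 cells in MEM with 10% FBS, attached overnight at 37 C, were exposed to compound or DMSO for 1 hr at 37 C, 5% CO2. Blue fluorescence was read at 405/460 nm, with triamterene as reference fluorophore.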

[18] = target: Glucocorticoid receptor (Homo sapiens) (UniProt P04150); assay: qHTS assay to identify small molecule agonists of the glucocorticoid receptor (GR) signaling pathway (AID 720691; active = well fitted activation curve with a large enough effect in the signal ratio in the repeat runs, not every such curve was filed as active; the % refers to the signal ratio)
Glucocorticoid receptor (Homo sapiens), sequence (P04150 whole entry, looked up): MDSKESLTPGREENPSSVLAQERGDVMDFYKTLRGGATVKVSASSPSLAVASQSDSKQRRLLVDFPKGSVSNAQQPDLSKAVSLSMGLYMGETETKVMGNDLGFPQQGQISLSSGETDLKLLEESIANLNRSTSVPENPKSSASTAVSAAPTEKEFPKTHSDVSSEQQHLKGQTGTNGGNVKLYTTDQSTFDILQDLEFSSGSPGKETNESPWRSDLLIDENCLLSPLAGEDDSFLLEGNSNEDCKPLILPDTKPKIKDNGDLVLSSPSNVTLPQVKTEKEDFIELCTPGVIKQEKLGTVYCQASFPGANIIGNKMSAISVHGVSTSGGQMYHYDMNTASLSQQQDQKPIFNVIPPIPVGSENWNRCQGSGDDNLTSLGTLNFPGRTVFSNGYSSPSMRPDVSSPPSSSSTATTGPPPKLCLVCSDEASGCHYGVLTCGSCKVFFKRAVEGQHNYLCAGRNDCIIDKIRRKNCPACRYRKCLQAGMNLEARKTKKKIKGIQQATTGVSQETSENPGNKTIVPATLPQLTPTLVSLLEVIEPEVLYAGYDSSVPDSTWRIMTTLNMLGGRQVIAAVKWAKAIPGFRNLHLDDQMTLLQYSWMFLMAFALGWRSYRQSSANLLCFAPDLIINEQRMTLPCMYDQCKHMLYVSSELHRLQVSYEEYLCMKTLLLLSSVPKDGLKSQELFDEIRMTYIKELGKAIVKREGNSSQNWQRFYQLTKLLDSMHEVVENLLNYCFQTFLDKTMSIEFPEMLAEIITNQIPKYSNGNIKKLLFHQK
In short: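 GR-bla HeLa cells carrying a GRE-driven beta-lactamase reporter, exposed to compounds for 18 h at 37 C. Reporter activation read as fluorescence after 2 h with LiveBLAzer B/G FRET substrate at room temperature.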

[19] = target: Glucocorticoid receptor (Homo sapiens) (UniProt P04150); assay: qHTS assay to identify small molecule antagonists of the glucocorticoid receptor (GR) signaling pathway (AID 720692; active = well fitted inhibition curve with a large enough effect in the signal ratio in the repeat runs, not every such curve was filed as active; the % refers to the signal ratio; also: potency is read from the fitted curve at half-maximal effect)
In short: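 GR-bla HeLa cells carrying a GRE-driven beta-lactamase reporter received compound after 4 h plating, then dexamethasone (5 nM final). After 18 h at 37C, the FRET substrate was loaded for 2 h at room temperature and fluorescence read.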

[20] = qHTS assay for small molecule agonists of the p53 signaling pathway (AID 651631; calls by dose curve; also: nearly all actives have a fitted effect of over 15% in size)
In short: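 p53RE-bla HCT-116 cells; compounds 16 h, 37 °C; LiveBLAzer B/G FRET substrate 2 h RT; fluorescence intensity read-out, qHTS format.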

Measured: Potency

COc1ccc(O)c(C(C)(C)C)c1
active: [5] 30.7 µM and 24.3 µM
not listed: [20]
inactive: all other assays above

Cc1ccc([N+](=O)[O-])cc1
not listed: [6]
inactive: all other assays above

Cc1ccc(N=CN(C)C=Nc2ccc(C)cc2C)c(C)c1
inactive and 54.7 µM (active): [2]
not listed: [14]
inactive: all other assays above

CCN(CC)C(=O)C(C)Oc1cccc2ccccc12 (stereo not given)
not listed: [14] | [18] | [19]
inactive: all other assays above

O=C1Nc2ccc(Cl)cc2C(c2ccccc2)=NC1O (stereo not given)
not listed: [5] | [6] | [18] | [19]
inactive: all other assays above

Nc1ccc2ccccc2c1
not listed: [5] | [18] | [19]
inactive: all other assays above

CCNc1nc(Cl)nc(NC(C)(C)C#N)n1
not listed: [5] | [6]
inactive: all other assays above

CC(C)(O)C#N
not listed: [5] | [18] | [19] | [20]
inactive: all other assays above

CNC(=O)Oc1cccc2c1OC(C)(C)C2
not listed: [5] | [20]
inactive: all other assays above

OCCOCCO
not listed: [5] | [20]
inactive: all other assays above

CNC(=O)CSP(=S)(OC)OC
not listed: [6] | [18] | [19] | [20]
inactive: all other assays above

N#CC(c1ccccc1)c1ccccc1
not listed: [5] | [20]
inactive: all other assays above

CCCCOCC1CO1 (stereo not given)
not listed: [6] | [20]
inactive: all other assays above

O=[N+]([O-])c1ccc(Nc2ccccc2)cc1
active: [3] 54.5 µM | [4] 61.1 µM | [5] 7.75 µM and 2.73 µM | [19] 49.4 µM
not listed: [14] | [20]
inactive: all other assays above

O=C(O)CF
not listed: [6] | [14] | [18] | [19] | [20]
inactive: all other assays above

NC(=O)CN1CCCC1=O
not listed: [5] | [20]
inactive: all other assays above
